# Experimental data taken from the supplement of paper PMC4022240.
# ± gives the standard deviation.
# T1: HaloTag-ATRX ADD domain (163-292)
# T1 chain: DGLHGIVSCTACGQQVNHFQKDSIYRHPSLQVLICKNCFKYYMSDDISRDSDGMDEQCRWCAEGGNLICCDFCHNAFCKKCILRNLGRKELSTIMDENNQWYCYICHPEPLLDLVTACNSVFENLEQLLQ
# What was measured:
# Assay in all cases: peptide microarray binding signal (635 nm), min-max normalized on array (fraction of array maximum); higher = stronger binding
# Conditions in all cases: peptide region: H2B 17-29
# [1] = target: T1, HaloTag-ATRX ADD domain (163-292)
# Description: (§1)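 Histone 13-mer peptides were synthesized as cellulose conjugates with a C-terminal 20-atom PEG linker and printed in triplicate on nitrocellulose. The sequence given is the unmodified backbone; PTMs (Kme1/2/3, Kac, Sph/Tph, Rme/Rme2a/Rme2s, Rcit) are listed in the label and the 'peptide modifications' condition. Slides were probed at 4 °C for 1 h with biotin-labelled (HQ)5-HaloTag reader fusions (ATRX-ADD, ING2-PHD) then streptavidin-Alexa647, or with rabbit histone antibodies then anti-rabbit Alexa647. The mean 635 nm signal of the triplicate spots was scaled 0-1 between the lowest and highest values on each array.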
# [2] = target: HaloTag-ING2 PHD (mouse Ing2 200-280)
# Description: as §1
# [3] = target: anti-H3K4me3 antibody ab8580
# Description: as §1
# [4] = target: anti-H3K9me3 antibody ab8898
# Description: as §1
# [5] = peptide modifications: H2BK20ac H2BK24ac H2BK27ac, binder concentration: 1:2,000 dilution
# [6] = peptide modifications: H2BK20ac H2BK24ac H2BK27ac, binder concentration: 1:10,000 dilution
# [7] = peptide modifications: H2BK20ac H2BK24ac H2BK28ac, binder concentration: 1:2,000 dilution
# [8] = peptide modifications: H2BK20ac H2BK24ac H2BK28ac, binder concentration: 1:10,000 dilution
# [9] = peptide modifications: H2BK20ac H2BK27ac H2BK28ac, binder concentration: 1:2,000 dilution
# [10] = peptide modifications: H2BK20ac H2BK27ac H2BK28ac, binder concentration: 1:10,000 dilution
# [11] = peptide modifications: H2BK20ac H2BK27ac, binder concentration: 1:2,000 dilution
# [12] = peptide modifications: H2BK20ac H2BK27ac, binder concentration: 1:10,000 dilution
# [13] = peptide modifications: H2BK20ac H2BK28ac, binder concentration: 1:2,000 dilution
# [14] = peptide modifications: H2BK20ac H2BK28ac, binder concentration: 1:10,000 dilution
# [15] = peptide modifications: H2BK20ac, binder concentration: 1:2,000 dilution
# [16] = peptide modifications: H2BK20ac, binder concentration: 1:10,000 dilution
# [17] = peptide modifications: H2BK23ac H2BK24ac H2BK27ac H2BK28ac, binder concentration: 1:2,000 dilution
# [18] = peptide modifications: H2BK23ac H2BK24ac H2BK27ac H2BK28ac, binder concentration: 1:10,000 dilution
# [19] = peptide modifications: H2BK23ac H2BK24ac H2BK27ac, binder concentration: 1:2,000 dilution
# [20] = peptide modifications: H2BK23ac H2BK24ac H2BK27ac, binder concentration: 1:10,000 dilution
# [21] = peptide modifications: H2BK23ac H2BK24ac H2BK28ac, binder concentration: 1:2,000 dilution
# [22] = peptide modifications: H2BK23ac H2BK24ac H2BK28ac, binder concentration: 1:10,000 dilution
# [23] = peptide modifications: H2BK23ac H2BK24ac, binder concentration: 1:2,000 dilution
# [24] = peptide modifications: H2BK23ac H2BK24ac, binder concentration: 1:10,000 dilution
binder,measurement,setting,value
AVTKAQKKDGKKR [H2B 17-29 A V T Kac A Q K Kac D G Kac K R],peptide microarray binding signal,"[1]; peptide modifications: H2BK20ac H2BK24ac H2BK27ac, binder concentration: 50 nM",0.00335 ± 0.0001
same,peptide microarray binding signal,"[1]; peptide modifications: H2BK20ac H2BK24ac H2BK27ac, binder concentration: 500 nM",0.00514 ± 0.00021
same,peptide microarray binding signal,"[2]; peptide modifications: H2BK20ac H2BK24ac H2BK27ac, binder concentration: 10 nM",0.0031 ± 0.00013
same,peptide microarray binding signal,"[2]; peptide modifications: H2BK20ac H2BK24ac H2BK27ac, binder concentration: 100 nM",0.00255 ± 0.00012
same,peptide microarray binding signal,[3]; [5],0.00289 ± 0.00021
same,peptide microarray binding signal,[3]; [6],0.00143 ± 2.4e-05
same,peptide microarray binding signal,[4]; [5],0.000649 ± 5.6e-05
same,peptide microarray binding signal,[4]; [6],0.0011 ± 1.1e-05
AVTKAQKKDGKKR [H2B 17-29 A V T Kac A Q K Kac D G K Kac R],peptide microarray binding signal,"[1]; peptide modifications: H2BK20ac H2BK24ac H2BK28ac, binder concentration: 50 nM",0.00815 ± 0.00023
same,peptide microarray binding signal,"[1]; peptide modifications: H2BK20ac H2BK24ac H2BK28ac, binder concentration: 500 nM",0.00795 ± 0.00026
same,peptide microarray binding signal,"[2]; peptide modifications: H2BK20ac H2BK24ac H2BK28ac, binder concentration: 10 nM",0.00853 ± 0.00032
same,peptide microarray binding signal,"[2]; peptide modifications: H2BK20ac H2BK24ac H2BK28ac, binder concentration: 100 nM",0.0068 ± 0.00034
same,peptide microarray binding signal,[3]; [7],0.00196 ± 0.00041
same,peptide microarray binding signal,[3]; [8],0.002054 ± 1.9e-05
same,peptide microarray binding signal,[4]; [7],0.0013 ± 0.00012
same,peptide microarray binding signal,[4]; [8],0.001614 ± 1.6e-05
AVTKAQKKDGKKR [H2B 17-29 A V T Kac A Q K K D G Kac Kac R],peptide microarray binding signal,"[1]; peptide modifications: H2BK20ac H2BK27ac H2BK28ac, binder concentration: 50 nM",0.00398 ± 4.1e-05
same,peptide microarray binding signal,"[1]; peptide modifications: H2BK20ac H2BK27ac H2BK28ac, binder concentration: 500 nM",0.00567 ± 0.00013
same,peptide microarray binding signal,"[2]; peptide modifications: H2BK20ac H2BK27ac H2BK28ac, binder concentration: 10 nM",0.003819 ± 3.5e-05
same,peptide microarray binding signal,"[2]; peptide modifications: H2BK20ac H2BK27ac H2BK28ac, binder concentration: 100 nM",0.00404 ± 0.00021
same,peptide microarray binding signal,[3]; [9],0.000812 ± 0.00014
same,peptide microarray binding signal,[3]; [10],0.00114 ± 1.2e-05
same,peptide microarray binding signal,[4]; [9],0.0005135 ± 4.8e-06
same,peptide microarray binding signal,[4]; [10],0.00075 ± 7.9e-06
AVTKAQKKDGKKR [H2B 17-29 A V T Kac A Q K K D G Kac K R],peptide microarray binding signal,"[1]; peptide modifications: H2BK20ac H2BK27ac, binder concentration: 50 nM",0.00332 ± 9.9e-05
same,peptide microarray binding signal,"[1]; peptide modifications: H2BK20ac H2BK27ac, binder concentration: 500 nM",0.00976 ± 0.00025
same,peptide microarray binding signal,"[2]; peptide modifications: H2BK20ac H2BK27ac, binder concentration: 10 nM",0.00573 ± 0.0013
same,peptide microarray binding signal,"[2]; peptide modifications: H2BK20ac H2BK27ac, binder concentration: 100 nM",0.00397 ± 0.00018
same,peptide microarray binding signal,[3]; [11],0.00349 ± 0.00028
same,peptide microarray binding signal,[3]; [12],0.000856 ± 8.9e-06
same,peptide microarray binding signal,[4]; [11],0.000755 ± 1.7e-05
same,peptide microarray binding signal,[4]; [12],0.000461 ± 8.7e-06
AVTKAQKKDGKKR [H2B 17-29 A V T Kac A Q K K D G K Kac R],peptide microarray binding signal,"[1]; peptide modifications: H2BK20ac H2BK28ac, binder concentration: 50 nM",0.00245 ± 3.9e-05
same,peptide microarray binding signal,"[1]; peptide modifications: H2BK20ac H2BK28ac, binder concentration: 500 nM",0.00848 ± 0.00061
same,peptide microarray binding signal,"[2]; peptide modifications: H2BK20ac H2BK28ac, binder concentration: 10 nM",0.00328 ± 6.2e-05
same,peptide microarray binding signal,"[2]; peptide modifications: H2BK20ac H2BK28ac, binder concentration: 100 nM",0.00446 ± 0.00022
same,peptide microarray binding signal,[3]; [13],0.00126 ± 0.00023
same,peptide microarray binding signal,[3]; [14],0.000799 ± 8.3e-06
same,peptide microarray binding signal,[4]; [13],0.000393 ± 7.7e-06
same,peptide microarray binding signal,[4]; [14],0.000461
AVTKAQKKDGKKR [H2B 17-29 A V T Kac A Q K K D G K K R],peptide microarray binding signal,"[1]; peptide modifications: H2BK20ac, binder concentration: 50 nM",0.00492 ± 0.0007
same,peptide microarray binding signal,"[1]; peptide modifications: H2BK20ac, binder concentration: 500 nM",0.00962 ± 0.0042
same,peptide microarray binding signal,"[2]; peptide modifications: H2BK20ac, binder concentration: 10 nM",0.00448 ± 0.00039
same,peptide microarray binding signal,"[2]; peptide modifications: H2BK20ac, binder concentration: 100 nM",0.00829 ± 0.0016
same,peptide microarray binding signal,[3]; [15],0.000378 ± 2.7e-05
same,peptide microarray binding signal,[3]; [16],0.0012 ± 4.3e-05
same,peptide microarray binding signal,[4]; [15],0.000483 ± 1.2e-05
same,peptide microarray binding signal,[4]; [16],0.000807 ± 2.5e-05
AVTKAQKKDGKKR [H2B 17-29 A V T K A Q Kac Kac D G Kac Kac R],peptide microarray binding signal,"[1]; peptide modifications: H2BK23ac H2BK24ac H2BK27ac H2BK28ac, binder concentration: 50 nM",0.00486 ± 0.00032
same,peptide microarray binding signal,"[1]; peptide modifications: H2BK23ac H2BK24ac H2BK27ac H2BK28ac, binder concentration: 500 nM",0.0102 ± 0.00019
same,peptide microarray binding signal,"[2]; peptide modifications: H2BK23ac H2BK24ac H2BK27ac H2BK28ac, binder concentration: 10 nM",0.00722 ± 0.00059
same,peptide microarray binding signal,"[2]; peptide modifications: H2BK23ac H2BK24ac H2BK27ac H2BK28ac, binder concentration: 100 nM",0.0164 ± 0.00086
same,peptide microarray binding signal,[3]; [17],0.00215 ± 0.00011
same,peptide microarray binding signal,[3]; [18],0.00205 ± 0.00011
same,peptide microarray binding signal,[4]; [17],0.00101 ± 6.9e-05
same,peptide microarray binding signal,[4]; [18],0.00138 ± 1.4e-05
AVTKAQKKDGKKR [H2B 17-29 A V T K A Q Kac Kac D G Kac K R],peptide microarray binding signal,"[1]; peptide modifications: H2BK23ac H2BK24ac H2BK27ac, binder concentration: 50 nM",0.00329 ± 7.2e-05
same,peptide microarray binding signal,"[1]; peptide modifications: H2BK23ac H2BK24ac H2BK27ac, binder concentration: 500 nM",0.00362 ± 0.00012
same,peptide microarray binding signal,"[2]; peptide modifications: H2BK23ac H2BK24ac H2BK27ac, binder concentration: 10 nM",0.00406 ± 5.6e-05
same,peptide microarray binding signal,"[2]; peptide modifications: H2BK23ac H2BK24ac H2BK27ac, binder concentration: 100 nM",0.004039 ± 3.4e-05
same,peptide microarray binding signal,[3]; [19],0.00068 ± 1.9e-05
same,peptide microarray binding signal,[3]; [20],0.0012 ± 5.2e-05
same,peptide microarray binding signal,[4]; [19],0.000453 ± 1.3e-05
same,peptide microarray binding signal,[4]; [20],0.000519 ± 5.6e-06
AVTKAQKKDGKKR [H2B 17-29 A V T K A Q Kac Kac D G K Kac R],peptide microarray binding signal,"[1]; peptide modifications: H2BK23ac H2BK24ac H2BK28ac, binder concentration: 50 nM",0.0036 ± 3.9e-05
same,peptide microarray binding signal,"[1]; peptide modifications: H2BK23ac H2BK24ac H2BK28ac, binder concentration: 500 nM",0.00652 ± 0.00023
same,peptide microarray binding signal,"[2]; peptide modifications: H2BK23ac H2BK24ac H2BK28ac, binder concentration: 10 nM",0.00561 ± 8.2e-05
same,peptide microarray binding signal,"[2]; peptide modifications: H2BK23ac H2BK24ac H2BK28ac, binder concentration: 100 nM",0.00822 ± 0.00014
same,peptide microarray binding signal,[3]; [21],0.00143 ± 0.00012
same,peptide microarray binding signal,[3]; [22],0.00217 ± 0.00011
same,peptide microarray binding signal,[4]; [21],0.000544 ± 2.3e-05
same,peptide microarray binding signal,[4]; [22],0.00098 ± 1.7e-05
AVTKAQKKDGKKR [H2B 17-29 A V T K A Q Kac Kac D G K K R],peptide microarray binding signal,"[1]; peptide modifications: H2BK23ac H2BK24ac, binder concentration: 50 nM",0.00605 ± 0.00096
same,peptide microarray binding signal,"[1]; peptide modifications: H2BK23ac H2BK24ac, binder concentration: 500 nM",0.00486 ± 0.0017
same,peptide microarray binding signal,"[2]; peptide modifications: H2BK23ac H2BK24ac, binder concentration: 10 nM",0.00543 ± 0.00017
same,peptide microarray binding signal,"[2]; peptide modifications: H2BK23ac H2BK24ac, binder concentration: 100 nM",0.00347 ± 0.00023
same,peptide microarray binding signal,[3]; [23],0.000566 ± 8.2e-05
same,peptide microarray binding signal,[3]; [24],0.00257 ± 0.00026
same,peptide microarray binding signal,[4]; [23],0.000951 ± 7.5e-05
same,peptide microarray binding signal,[4]; [24],0.00115 ± 4.1e-05
